# Measurements taken from article PMC5540273 (PLoS ONE, 2017).
# System: LRRK2
# Conditions: concentration: 1 μM, replicates: in singlicate; n = 1
# 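Also: KINOMEscan kinase panel screen.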
row,Structure (SMILES),%Inh
1,CSc1ccc(-c2cc3ncnc(SCC(=O)O)c3s2)cc1,0%
2,COc1ccc(Nc2nccc(N3CCC(NC(=O)Nc4cc(C)ccc4C)C3)n2)cc1 (centres unmarked) [GSK1379741],0%
3,Nc1nc(-c2ccc3c(N)n[nH]c3c2)cc(N2CCCC2)n1 [GSK2227430],0%
4,c1ccc(-c2n[nH]cc2-c2ccnc3ccccc23)nc1 [GW271431],0%
5,O=C1NC(=O)C(N2CCc3ccccc32)=C1c1cccc(Cl)c1 [SB-408010],9%
6,COc1ccc(Nc2ncc(C#N)c(Nc3ccccc3C(N)=O)n2)cc1N1CCN(C)CC1.Cl [GSK1558669],98.8%
7,Cc1ccc(NC(=O)c2ccnc(N3CCN(C)CC3)c2)cc1-c1ccc(C(=O)NCC2CC2)cc1 [GW775604],0%
8,Cc1nnc(-c2ccc3occ(-c4ccc(C(C)O)cc4)c3c2)o1 (centres unmarked),4%
9,CC(C)(CN)c1nc(-c2ccc(Cl)c(O)c2)c(-c2ccncc2)[nH]1.O=C(O)C(F)(F)F [SB-477794],0%
10,COc1ccc(COc2cc(-n3cnc4ccccc43)sc2C(N)=O)cc1 [GSK1024304],10%
11,CCc1nc(-c2cccc(C)c2)c(-c2ccnc(NCc3ccccc3)c2)s1,3%
12,NS(=O)(=O)c1cccc(-c2ccc3nccc(-c4cccc(S(N)(=O)=O)c4)c3c2)c1 [GW867253],0%
13,Cc1cccc(-c2nc(Nc3ccc4ncsc4c3)c3ccccc3n2)n1 [GW867588],60%
14,CC(C)Oc1ccc2c(-c3ccnc(Nc4ccc(N5CCN(C)CC5)cc4)n3)cnn2n1 [GW696155],27%
15,CN(C(=O)c1ccc(-c2cc(-c3c[nH]nc3-c3ccccn3)ccn2)cc1)C1CCOCC1 [GW810083],0%
16,COc1cc(Nc2nccc(N3CCC(NC(=O)c4cccc(NC(C)=O)c4)C3)n2)cc(OC)c1OC (centres unmarked) [GSK1379754],12%
17,O=C(NCCCN1CCOCC1)c1cccc(Nc2nccc(Nc3ccc(Oc4ccccc4)cc3)n2)c1 [GW663929],0%
18,COc1cc2c(cc1OC[C@@H](O)CO)ncc1c3ccc(C#N)cc3[nH]c21,93.1%

row,Structure (SMILES),%Inh
1,COc1ccc(CNC(=O)NC2CCN(c3ccnc(Nc4ccc(OC)cc4)n3)C2)cc1 (centres unmarked) [GSK1379727],0%
2,COc1ccc(S(=O)(=O)NC2CCN(c3cc(C)nc(Nc4cccc(C#N)c4)n3)CC2)cc1.O=C(O)C(F)(F)F [GSK1653539],0%
3,N#Cc1ccc(-c2cc(-c3c[nH]nc3-c3ccccn3)ccn2)cc1 [GW693028],44%
4,c1ccc(-c2cc(-c3c[nH]nc3-c3ccccn3)ccn2)cc1 [GW576604],0%
5,NCC(NC(=O)c1cc(-c2cn[nH]c2)c(-c2ccnc3[nH]ccc23)s1)c1ccccc1.O=C(O)C(F)(F)F.O=C(O)C(F)(F)F (centres unmarked) [GSK1325775],3%
6,Cn1cc(-c2ccc3c(c2)CCN3C(=O)Cc2ccccc2Cl)c2c(N)ncnc21 [GSK2608885],0%
7,O=c1cc(N2CCOCC2)nc2n(Cc3cccc(Cl)c3Cl)c(C3CC3)nn12 [GSK2358994],0%
8,COc1cc2c(cc1OCCN1CCN(C)CC1)ncc1c3ccc(C#N)cc3[nH]c21,98.8%
9,Cl.Nc1ncnc2occ(-c3ccc(NC(=O)Nc4cc(C(F)(F)F)ccc4F)cc3)c12 [SB-707548],2%
10,O=C1Cc2cc(Nc3nc(NCc4cccc(S(=O)(=O)C(F)(F)F)c4)ncc3C(F)(F)F)ccc2N1,11%
11,Cc1nnc(-c2ccc(C)c(-c3ccc(C(=O)Nc4ccc(NS(C)(=O)=O)cc4)cc3)c2)o1 [GW702865],0%
12,O=c1cc(N2CCOCC2)nc2n(Cc3cccc(F)c3)ccn12 [GSK2297430],31%
13,COc1ccc(Nc2nccc(N3CCC(NC(=O)Nc4cccc(C(C)=O)c4)C3)n2)cc1 (centres unmarked) [GSK1379731],2%
14,CCCCCc1nc2c(N)ncnc2n1CCCCC [SKF-97255],0%
15,Nc1nccc(-c2c(-c3ccc(F)cc3)ncn2C2CCN(CC(F)(F)F)CC2)n1 [SB-236560],0%
16,Fc1ccc(-c2ncn(CCCN3CCOCC3)c2-c2cccnc2)cc1 [SB-211743],0%
17,O=C(Nc1cccc(-c2nn3ncccc3c2-c2ccnc(Nc3cccc(C(F)(F)F)c3)n2)c1)c1c(F)cccc1F [GSK299495],0%
